Cycloheximide cs: affects cycloheximide protein synthesis inhibition readout, counter-screen; actives 12% (n = 300,000); cell reporter, cycloheximide protein synthesis inhibition counterscreen; max response, %; in the data active = max response mostly above about 13%, no sharp cut-off; inactive = mostly below about 14%; also: read at 38.3 µM for the half of the compounds with a filed dose; 0% is about no effect
MARV entry inh: blocks Marburg virus binding to or entry into cells. Marburg virus pseudotyped entry inhibition, cell reporter. Potency, µM (titrated, usually from 37.8 µM), without a hit: at the highest dose activity change, negative = inhibition, hits mostly inhibitors. actives 1.8% (n = 300,000); calls by dose curve; tested in HEK293 cells; also: potency is read from the fitted curve at half-maximal effect; % is scaled to controls: 0 for no effect and ±100 for the full control effect
Lassa entry inh: blocks Lassa virus binding to or entry into cells; Potency, µM (doses to about 37.9 µM), for the others: at the highest dose activity change, negative = inhibition, most hits filed as inhibitors; Lassa virus pseudotype entry inhibition, cell reporter; actives 1.2% (n = 300,000); calls by dose curve; tested in HEK293 cells; also: potency is read from the fitted curve at half-maximal effect; % is scaled to controls: 0 for no effect and ±100 for the full control effect; nearly all actives have a fitted effect of over 50% in size
Vaccinia Venus: vaccinia inhibition (Venus reporter); Vaccinia virus Venus reporter expression, fluorescence; Potency, µM (series often up to 36.5 µM), for inactives: top-dose activity change, negative = inhibition, hits mostly inhibitors; actives 0.46% (n = 330,000); calls by dose curve; tested in A549 cells; also: potency is read from the fitted curve at half-maximal effect; % is scaled to controls: 0 for no effect and ±100 for the full control effect; nearly all actives have a fitted effect of over 30% in size
Vaccinia mCherry: vaccinia inhibition (mCherry reporter) | AID 720579 | Potency, µM (top dose mostly 36.5 µM), for inactives: top-dose activity change, negative = inhibition, usual class: inhibitors | actives 0.63% (n = 310,000) | Vaccinia virus mCherry reporter infection, fluorescence; calls by dose curve; tested in A549 cells; also: potency is read from the fitted curve at half-maximal effect; % is scaled to controls: 0 for no effect and ±100 for the full control effect; nearly all actives have a fitted effect of over 35% in size
Shiga inhibitor: inhibitors of Shiga toxin in Vero cells; inhibition, % at 38.7 µM; Vero cells, Shiga toxin protein synthesis inhibition reporter; actives 9.2% (n = 290,000); AID 2315; in the data active = inhibition mostly above about 28%, no sharp cut-off; inactive = mostly below about 43%; also: 0% is about no effect
An asterisk follows results filed as active; i = inactive; ? = inconclusive; / = no result given; + = active, no number; [ ] = another dose, or the depositor's remark. The sample as a whole holds a higher share of hits than the screen did.

SMILES | Cycloheximide cs | MARV entry inh | Lassa entry inh | Vaccinia Venus | Vaccinia mCherry | Shiga inhibitor
COc1ccccc1OCCCn1cc(C=O)c2ccccc21 | 5.3 | ? | ? | -14.3% | -10.5% | 16.1
COc1ccc(-c2cc3c(=O)n(CC(=O)NCc4ccc(F)cc4)ncn3n2)cc1 | 10.8* | / | / | -23.8% | -1.8% | 16.0*
COC(=O)CN1C(=O)[C@H]2[C@@H](/C=C/c3ccccc3)N3C(=O)CN(Cc4ccccc4)C(=O)[C@@]3(C)[C@H]2C1=O | -0.8 | / | / | 2.8% | -0.8% | -4.8
CC(=O)c1ccc(Nc2cc(C)nc3ccccc23)cc1 | 18.3* | 2.82µM* | ? | -16.7% | -24.0% | 36.7
CC(C)CCC[C@@H](C)[C@H]1CC[C@H]2[C@@H]3CC=C4CC(O)CC[C@]4(C)[C@H]3CC[C@]12C (stereo partly drawn) | 3.5 | / | / | / | / | 10.9
C#CCOCCOCCOCCNc1nc(N2CCN(C(=O)CCCCCCCCCCNC(=O)[C@H](CCCCN)n3cc(C)nn3)CC2)nc(N2CCN(C(=O)CCCCCCCCCCNC(=O)[C@@H]([C@H](C)O)n3cc(C)nn3)CC2)n1 | / | / | / | 11.2µM* | ? | /
CCc1ccc2c(c1)C1(NN=C(c3ccc(C)cc3)S1)C(=O)N2 (stereo not drawn) | 23.7* | ? | 3.5% | ? | ? | 73.7*
Cc1ccc(O)c(NC(=O)c2noc(C(C)C)c2[N+](=O)[O-])c1 | 42.3* | / | / | / | / | 48.7
COc1ccc(S(=O)(=O)n2nc(-c3cc(OC)c(OC)c(OC)c3)cc2N)cc1OC | 0.4 | / | / | -12.3% | -0.5% | 2.2
CCOC(=O)Nc1ccc2c(c1)N(C(=O)CN(CC)CC)c1ccccc1CC2 | -2.8 | 0.5% | 5.3% | -11.5% | i | -4.5
Cc1cccc(OCCCn2c(=O)oc3ccccc32)c1 | 22.3* | 28.3%[46.1 µM] | 24.3%[46.1 µM] | 1.6% | -10.3% | 50.5*
Cc1ccc(-c2n[nH]c(=S)n2/N=C/c2ccc(C)s2)cc1 | -6.5 | -10.1% | 1.26µM* | -12.5% | / | -17.0
Cc1nn(-c2ccccc2)c(C)c1/C=N/NC(=O)c1ccccc1O | 41.7* | -1.7% | 8.9% | -12.4% | -18.0% | 38.2*
COc1ccc(OC)c(C(=O)c2coc3ccc(OCC(=O)O)cc23)c1 | -4.8 | -16.0% | 10.8% | -3.6% | -8.2% | -1.0
C/C(=N\N1CCN(C2c3ccccc3-c3ccccc32)CC1)c1cccnc1 | -2.0 | -1.4% | 14.3% | -8.9% | / | -14.0
O=C(Nc1ccc(F)cc1)c1c(Cl)nc2ccccn12 | 31.2* | ? | -9.7% | 1.7% | -6.6% | 73.3*
CCN(CC(=O)Nc1ccc2c(c1)OCCO2)S(=O)(=O)c1ccccc1 | 23.9* | ? | ? | -5.9% | -8.5% | 37.2*
COc1cc(-c2cc(C(=O)NCc3ccco3)c3ccccc3n2)cc(OC)c1OC | 23.2* | ? | -24.1% | -9.4% | -18.3% | 27.0
O=C(/C=C/c1ccco1)NC(=S)Nc1ccc(C(=O)O)cc1 | 22.7* | 0.7%[46.1 µM] | 1.6%[46.1 µM] | -3.4% | -9.4% | 51.7*
Cc1ccc2nc(-c3ccc(NC(=O)CNC4CC4)cc3)sc2c1 | 42.1* | / | / | / | / | 95.0*
O=C(O)c1ccccc1C(=O)N1CC=C(c2ccccc2)CC1 | 26.9* | 11.1% | 0.3% | -19.0% | / | 71.9
COc1cc(C=O)ccc1OCC(=O)Nc1ccc2c(c1)OCO2 | 20.2* | / | / | / | / | 44.1*
COc1ccc(C2C(CC(=O)O)=C(O)C(=O)N2c2ccccc2)cc1 (stereo not drawn) | 27.6* | 7.2% | 6.2% | 0.4% | / | 37.7*
COc1ccccc1N(CCN1C(=O)c2cccc3cccc(c23)C1=O)C(=O)c1ccncc1 | -1.9 | / | / | / | / | 13.3
CN(C)CCN(C(=O)c1ccc(S(=O)(=O)N2CCc3ccccc32)cc1)c1nc2ccc(F)cc2s1 | 15.6 | ? | 26.4%[46.1 µM] | -19.6% | -14.9% | 79.3*
SMILES | Cycloheximide cs | MARV entry inh | Lassa entry inh | Vaccinia Venus | Vaccinia mCherry | Shiga inhibitor
CCCNC(=O)NS(=O)(=O)c1ccc(Cl)cc1 | -3.4 | -11.8% | 13.7% | -5.7% | -17.9% | -10.0
CCn1c(C)c(CCC(=O)O)c(=O)n2nc(-c3ccccc3OC)cc12 | -2.1 | 4.8% | 4.9% | -16.5% | -17.6% | 49.9
Cc1nc(N)sc1N=Nc1ccccc1C(F)(F)F | 44.7* | ? | -5.3%[46.1 µM] | -22.2% | -21.9% | 112.2*
COC(=O)N[C@@H](C=Cc1ccccc1)C[N+](=O)[O-] | / | 7.3%[14.2 µM] | / | / | / | /
CCCn1c(SCc2ccc(Cl)cc2)nc2c1c(=O)[nH]c(=O)n2C | 1.6 | -16.3%[46.1 µM] | 15.8µM* | ? | / | -4.0
CCNC(=O)COc1ccc(-c2ccccc2)cc1 | 47.1* | ? | ? | -8.5% | -6.2% | 59.7*
CCCc1ccc(NS(=O)(=O)c2c(C)oc(C)c2C(=O)OC)cc1 | -1.1 | / | / | / | / | -3.6
O=C(O)CCc1ccc(S(=O)(=O)Nc2ccc(OCc3ccccc3)cc2)cc1 | 13.8* | ? | -1.7%[46.1 µM] | -7.9% | ? | 44.6*
Cc1nc2ccccc2n1CC(=O)OCC(=O)N1CCC(C)CC1 | / | 0.6% | 8.8% | -15.1% | i | /
C=CCn1c(COc2cccc(C)c2C)nnc1SCC(=O)N1CCN(c2ccccc2)CC1 | -2.0 | ? | 5.62µM* | ? | ? | 2.0
COc1cc(/C=N/O)ccc1OCc1ccccc1Cl | 47.6* | ? | ? | -14.0% | i | 85.7*
O=C(Nc1ccc(F)cc1F)c1cc(-c2ccc(Cl)cc2)on1 | / | 2.2%[46.1 µM] | 23.6%[46.1 µM] | 4.0% | -7.5% | /
COc1cccc(N2CCN(C(=O)c3cccc(NC(=O)c4nsc5ccccc45)c3)CC2)c1 | / | / | ? | -23.3% | -16.9% | /
CC(C)c1nnc(NC(=O)CSc2ccccc2)s1 | 33.8* | ? | 13.2% | -11.1% | / | 17.8
Oc1ccc(/C=N/NC(=S)NC2CC3CCC2C3)cc1 (stereo not drawn) | 16.5* | ? | 11.2µM* | 0.0% | -22.2% | 37.2
CCOc1ccccc1CN1CCN(CCCc2ccccc2)CC1CCO (stereo not drawn) | -4.3 | / | / | / | / | /
Cc1ccc(/C=N/NC(=O)C2(C)CC2(Br)Br)cc1 (stereo not drawn) | 13.2* | 17.2%[46.1 µM] | 10.6% | -1.3% | i | 37.9
COc1ccc(C(=O)Nn2c(C)nc3ccccc3c2=O)c(OC)c1 | 3.9 | / | / | / | / | -2.6
Cc1ccc(-c2nnc(-c3ccncc3)n2-c2ccc(C)cc2)cc1 | 20.2* | 9.1% | 8.6% | / | / | 52.7*
C[C@H]1CC[C@H]2C(=O)N(Cc3cccc([N+](=O)[O-])c3)C[C@H](O)CN2[C@H]1c1cccc(Br)c1 | / | -15.8%[14.2 µM] | ? | / | / | /
CCc1ccc(CN2CCc3nc(N4CCN(c5ccccc5F)CC4)ncc3C2)cc1 | / | / | -4.6%[46.1 µM] | -26.2% | -27.7% | /
O=[N+]([O-])c1cccc(/C=N/Nc2ccccn2)c1 | 15.9 | / | / | / | / | 65.2*
Cc1c(Cl)cccc1N1CCn2c1nc1c2c(=O)n(CC(=O)O)c(=O)n1C | / | -4.1%[46.1 µM] | ? | -7.3% | -4.9% | /
C#CCOCCOCCOCCNc1nc(N2CCN(C(=O)[C@H]([C@@H](C)CC)n3cc([C@@H](N)Cc4ccc(O)cc4)nn3)CC2)nc(N2CCN(C(=O)[C@H](CCCCN)n3cc([C@@H](N)CC(C)C)nn3)CC2)n1 | 34.8* | / | / | / | / | -12.9
CCOc1ccc(-c2cccc(NS(=O)(=O)c3cc([N+](=O)[O-])ccc3Cl)c2)nn1 | / | 8.1% | -3.2% | ? | 10µM* | /
C=CCn1c(SCc2csc(C)n2)nc2sc3c(c2c1=O)CCCC3 | 1.1 | ? | 5.01µM* | -7.2% | -4.0% | -9.6

Screens deposited in PubChem BioAssay by National Center for Advancing Translational Sciences (NCATS).
